# High-throughput results from PubChem BioAssay.
# HTT-AS promoter = activators of huntingtin-antisense promoter activity. AID 1508624. HEK293 HTT-AS promoter firefly luciferase reporter, 24 h; response scale: percent change from vehicle, -100% = no light. Potency, µM (doses to about 57.5 µM), most hits filed as activators. hit rate 0.24% among 48,000; also: nearly all actives have a fitted effect of over 55% in size
#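 Luminescence was read after Dual-Glo reagent and a 10 min room-temperature incubation. Values were normalized to vehicle (0% activity) and zero RLU (-100% activity). Reporter HEK293 cells had been exposed to compounds (up to 57.5 uM final) for 24 h.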
# NTMT1 inh = inhibitors of human N-terminal methyltransferase NTMT1 | Q9BV86 | NTMT1 MTase-Glo SAH luminescence, purified enzyme | Potency, µM (doses to about 114 µM), usual class: inhibitors | hit rate 2.5% among 59,000; also: nearly all actives have a fitted effect of over 65% in size
# Target sequence (Q9BV86 whole entry, looked up): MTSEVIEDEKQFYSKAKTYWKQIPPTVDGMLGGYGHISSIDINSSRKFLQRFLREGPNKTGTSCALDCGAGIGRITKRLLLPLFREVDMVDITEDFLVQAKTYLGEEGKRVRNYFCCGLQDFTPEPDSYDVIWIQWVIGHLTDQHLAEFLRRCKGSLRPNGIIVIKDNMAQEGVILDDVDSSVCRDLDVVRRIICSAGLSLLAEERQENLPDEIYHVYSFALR
# HTT prom inh = inhibitors of huntingtin promoter activity | HEK293 HTT promoter firefly luciferase reporter, 24 h | hit rate 0.93% among 48,000 | Potency, µM (highest dose often 57.5 µM), actives largely listed as inhibitors | AID 1508623; also: nearly all actives have a fitted effect of over 50% in size
#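 HEK293 Fluc reporter, 2,500 cells/well, 24 h pre-culture; cpds up to 57.5 uM final, 24 h 37 degrees C; Dual-Glo, 10 min RT; normalized vehicle = 0%, zero RLU = -100%.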
# Sfp qHTS opt = inhibitors of Bacillus subtilis Sfp PPTase, optimization followup | shares compounds with NTMT1 inh | purified Sfp PPTase enzyme activity, qHTS | Potency, µM (titrated, usually from 114 µM), actives largely listed as inhibitors | hit rate 78% among 230
# HM489 growth = B. subtilis HM489 growth inhibition. shares compounds with NTMT1 inh. B. subtilis HM489 (acpS-) growth, BacTiter-Glo, 5 h. Potency, µM (highest dose often 114 µM), hits mostly inhibitors. hit rate 50% among 220. AID 540353
# Sfp PPTase gel = inhibitors of Bacillus subtilis Sfp PPTase, gel-based followup. AID 540355. Potency, µM (top dose mostly 250 µM), most hits filed as inhibitors. hit rate 54% among 220. purified Sfp PPTase, gel-based product detection. shares compounds with NTMT1 inh
# Sfp inh SAR2 = inhibitors of Bacillus subtilis Sfp PPTase, SAR round 2; Potency, µM (doses to about 57.1 µM), usual class: inhibitors; hit rate 87% among 230; purified Sfp enzyme, PPTase activity, qHTS; AID 602370; shares compounds with NTMT1 inh
# HSD17B4 inh = inhibits human HSD17B4, off-target for HPGD inhibitors | purified HSD17B4, estradiol/NAD+, NADH fluorescence | shares compounds with NTMT1 inh | hit rate 10% among 230 | Potency, µM (titrated, usually from 57.1 µM), actives largely listed as inhibitors | AID 743187
# ALDH1A1 counter = inhibits human ALDH1A1, off-target for HPGD inhibitors. recombinant ALDH1A1, NADH fluorescence, propionaldehyde/NAD+. Potency, µM (series often up to 57.1 µM), most hits filed as inhibitors. shares compounds with NTMT1 inh. AID 743195. hit rate 93% among 230
# NNMT counter = blocks human NNMT methyltransferase. shares compounds with NTMT1 inh. NNMT MTase-Glo luminescence, SAH detection. Potency, µM (series often up to 57.1 µM), actives largely listed as inhibitors. hit rate 10% among 120. AID 1645878
# A number is an active result; . = inactive; ? = inconclusive; / = not tested or not shown; ! = not confirmed by another sample; [ ] = remark or other dose. The list is not random: actives were taken first. Their share in the collection is about 2.4%. Calls follow the shape of the dose curve; as a rule, active = well fitted curve in the direction sought with a large enough effect; inconclusive = small, poorly fitted or top-dose-only effect, or another doubt; inactive = no such curve, though single readings can be large; an effect the other way counts as inactive or inconclusive.
SMILES,HTT-AS promoter,NTMT1 inh,HTT prom inh,others
Cc1cc(-c2nnc3n2CCCCCC3)c(C)n1-c1ccccc1,/,.,/,
COC(=O)N1CC2(CC2)C[C@H](C(=O)NO)[C@H]1C(=O)N1CCN(c2ccccc2)CC1,/,.,/,
Cc1cc(Nc2cc(N3CCN(C)CC3)nc(C=Cc3ccccc3)n2)n[nH]1,.,.,?,
C=CC(C)(O)CC/C=C(\C)C1CC=C(C)C(=O)O1 (stereo not given),/,.,/,
COc1cc(NC(=O)C2CCN(c3cnc4ccccc4n3)CC2)cc(OC)c1OC,.,.,.,
COc1ccc(-c2ccc3ncc4c(c3c2)n(-c2ccc(N3CCNCC3)c(C(F)(F)F)c2)c(=O)n4C)cn1,.,15.8µM!,?,NNMT counter=.
Cc1cnc(-c2ccccc2C(C)C)nc1NCc1ccc(C2CCCNC2)cc1 (stereo not given),/,.,/,
c1cncc(CNc2ncnc3ccc(-c4ccco4)cc23)c1,/,.,/,
CCOC(=O)c1c(C)[nH]c(C)c1S(=O)(=O)N1CCC(C(=O)Nc2cc(C)ccn2)CC1,.,.,.,
Cc1cc(-c2nnc3n2CCCCC3)c(C)n1-c1ccc(Cl)c(Cl)c1,/,.,/,HSD17B4 inh=.;ALDH1A1 counter=0.61µM
CC1COC2(OC3CC4C5CC(O[C@@H]6O[C@H](C)[C@@H](O[C@@H]7O[C@@H](C)[C@H](O)[C@@H](O)[C@H]7O)[C@H](O)[C@H]6O)C6CC(O)CCC6(C)C5CCC4(C)C3C2C)C(O)C1 (stereo not given in full),/,.[12.6 µM],/,
CO[C@H]1O[C@@H]2O[C@@]3(C)CCC4[C@H](C)CCC([C@H]1C)[C@]42OO3 (stereo not given in full),/,.,/,
Cc1cc(C)cc(NC(=O)N2CCN3CCCCC3C2)c1 (stereo not given),.,.,.,
NC(Cc1c[nH]c2ccccc12)C(=O)NC(CCC(=O)O)C(=O)O (stereo not given),/,.,/,
Cc1noc(C)c1-c1ccc2ncnc(NCc3ccc(C(F)(F)F)o3)c2c1,/,.,/,
O=S(=O)(Nc1ccc2nc(-c3ccc(F)cc3)oc2c1)c1ccccc1,.,.,.,
O=C(Nc1ccc2oc(-c3cccnc3)nc2c1)c1ccc(-c2ccccc2)o1,.,?,?,
